# Pf Dd2 inh – inhibitors of Plasmodium falciparum Dd2 growth; AID 1347417; Potency, µM (doses to about 28.9 µM), inactives show at the top dose activity, negative = inhibition, usual class: inhibitors; 4.3% of 120,000 active; P. falciparum Dd2 growth, SYBR Green, 72 h; active means well fitted inhibition curve with a large enough effect;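 further: plate controls were DMSO vehicle for no effect and reference drug for full effect; nearly all actives have a fitted effect of over 65% in size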
#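 Infected erythrocytes (Dd2, 0.3% parasitemia, 2.5% hematocrit final) are added to compound in RPMI-1640/Albumax II medium, grown 72 h at 37C in low oxygen, then lysed with saponin/Triton-X containing SYBR Green and read by fluorescence.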
# Starred values were filed as active, the others as inactive; i = inactive; [ ] = dose if it differs, or a comment. Many of the other results were omitted from the sample, so hits are more common in it than they were. Potency means the concentration at half of the fitted maximal effect.
SMILES,Pf Dd2 inh
CCOC(=O)c1ccc(NC(=O)CCCc2nc(-c3cc(OC)c(OC)c(OC)c3)no2)cc1,12.6µM*
CC(C)NC(=O)[C@H]1CN2CC[C@H]1C[C@@H]2Cn1cc(CO)nn1,40.8%[44.1 µM]
O=C1NC2(CCNCC2)C(=O)N1CCCc1cccnc1,-2.8%
CC1=NOC2(CCN(Cc3ccc(F)cc3)CC2)C1,i
Cc1cc(Nc2cccc(C(F)(F)F)c2)nc2ccc(NC(=O)Cc3ccc(Cl)cc3)cc12,11.2µM*
Nc1nc(C2CC(O)C2)cc(N2CCc3sccc3C2)n1 (configuration not stated),-24.7%
c1cc2nnc(C3CCC3)n2nc1NCC1CCCO1 (configuration not stated),-13.2%
Cc1[nH]c2ccccc2c1C(c1ccccc1)c1ccc(Cl)s1 (configuration not stated),8.91µM*
CCOc1ccc(OCC)c(NC(=O)c2cc3n(n2)CC(c2ccc(Cl)cc2)OC3)c1 (configuration not stated),-0.9%
CC(C)c1ccc([S+](=O)([O-])c2nnn3c2nc(N2CCC(F)CC2)c2ccccc23)cc1,-27.7%
Cc1ccc(Nc2c3c(nc4ccccc24)CCC3)cc1F,i
O=C(Cc1ccsc1)NC1CCCN(c2cc(-c3ccccc3)[nH]n2)C1 (configuration not stated),-4.6%
CC(C)(C)CC(=O)N1C[C@@H]2C[C@H]1C(=O)N(CC1CC1)c1ccccc1O2,-15.0%[44.1 µM]
O=C1c2c(nc(COc3ccc(F)cc3)n2Cc2ccccc2)NCCN1CCOc1ccccc1,5.62µM*
CC(=O)NC1(C)CCN(Cc2ccc(-c3ccc4ccccc4c3)cc2)C1 (configuration not stated),10µM*
CCCCN(CCCC)C1=C(C(=O)c2ccccc2)N(CC)S(=O)(=O)c2ccccc21,-8.9%
COc1ccc(NC(=O)[C@@H]2C[C@@H](c3ccc(F)cc3)N(Cc3ccccc3)C2)cc1OC,10µM*
Cc1cc(Cn2cc3c4c(cccc42)[C@H](CC(C)C)N[C@H](C(=O)NCc2cncn2C)C3)no1,11.2µM*
CCCC1C=CCN1C(=O)c1coc(CN2CCN(c3ccccc3F)CC2)n1 (configuration not stated),-9.7%
COCC(=O)NC[C@H]1OC[C@@H](NCc2ccc(C)cc2)[C@@H]1O,10.8%[44.1 µM]
CCOc1ccc(-c2cn3c(n2)sc2cc(C(=O)NCCCN(CC)CC)ccc23)cc1,2.82µM*
CCOc1ccc(C2c3[nH]c4ccccc4c3CCN2C(=O)CSCc2ccc(F)cc2)cc1 (configuration not stated),11.2µM*
CC(=O)c1ccc(NC(=O)c2nc(-c3ccccc3)n(-c3ccc(Cl)cc3)n2)cc1,-18.5%
COc1ccc(Cn2c(C(=O)O)c(CNCCc3ccco3)c3ccc(C)cc32)cc1,-10.8%
Cc1nc(-c2ccc(F)cc2)n(CC(=O)Nc2ccc(F)cc2)c(=O)c1CCO,i
SMILES,Pf Dd2 inh
Cn1nc(C(=O)N2CCC3(CCCNC3)C2)c2ccccc21 (configuration not stated),-21.4%
COC(=O)CNC(=O)C1c2ccccc2C(=O)N(Cc2ccccc2)C12CCCC2 (configuration not stated),-4.4%
COc1cc(O)ccc1-c1nc2ccc(Br)cn2c1Nc1ccccc1C,6.31µM*
O=C(NCCN1CCCC1)C1Cn2cccc2C(=O)N1Cc1ccccc1 (configuration not stated),i
O=C(Nc1ccc(F)cc1)C1CCCN(c2ncnc3c2nc2n3CCCCC2)C1 (configuration not stated),-20.1%
COCCOCC(=O)N1CCC2(CC1)C(OC)CN2c1cccc(F)c1 (configuration not stated),i
COc1ccc(S(=O)(=O)N[C@H]2C[C@@H](c3nc(-c4ccc(C)cc4)no3)N(C)C2)cc1,-4.8%[44.1 µM]
Cn1ccc2c(C(=O)NCc3cccnc3)nc(-c3ccc(CO)cc3)cc21,-22.8%[44.1 µM]
CN1CCC2(CCC1=O)CN(CC(=O)NCc1ccccn1)CCN2C (configuration not stated),-8.3%
Cc1ccc(C2Cn3nnc(C(=O)N4CCC(C(=O)NCc5cc(F)ccc5F)CC4)c3CO2)cc1 (configuration not stated),17.3%
CC(C)CN1C(=O)c2ccccc2C(C(=O)NCc2ccco2)C12CCCC2 (configuration not stated),-20.6%
Cc1cc(C)n(CC(=O)N[C@@H]2CN(C)C[C@H]2CN(C)C)n1,48.5%
CC1CCN(C(=O)c2ccc(-c3ccc(N4CCSCC4)nc3)cc2)CC1,i
CCOc1ccccc1CNC(=O)c1ccc2c(c1)N(S(C)(=O)=O)CC2,i
Cc1ncc2c(c1CNC(=O)c1ccccc1-c1ncc[nH]1)CCNC2,-15.5%
CC(C)NC[C@H]1O[C@@H]2C[C@@H](CC(=O)NC(C)C)O[C@@H]2[C@@H]1O,11.7%[44.1 µM]
Cc1ccccc1CN1C(=O)c2ccccc2Sc2ccc(C(=O)N3CCCC3)cc21,-17.3%
Cc1ccccc1NC(=O)Cn1c(-c2ccc(F)cc2)nc(C)c(CCO)c1=O,i
CCCCNC(=O)c1nnn2c1COC(c1ccc(C)cc1)C2 (configuration not stated),i
O=C(c1nc(-c2cccc(C(F)(F)F)c2)c2ccccn12)N1CCOCC1,-11.9%

# Screens from PubChem.
